PMC5540273 (PLoS ONE, 2017)

Legend:
Conditions in all cases: concentration: 1 μM, replicates: in singlicate; n = 1
MTOR = tested on: MTOR
MUSK = tested on: MUSK
MYLK2 = tested on: MYLK2
MYLK4 = tested on: MYLK4
MYLK = tested on: MYLK
MYO3A = tested on: MYO3A
MYO3B = tested on: MYO3B
NDR1 = tested on: T1, NDR1
T1 construct: gene STK38

NDR2 = tested on: NDR2
NEK10 = tested on: NEK10
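Also: KINOMEscan kinase panel screen.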

SMILES	%Inh (MTOR) [%]	%Inh (MUSK) [%]	%Inh (MYLK2) [%]	%Inh (MYLK4) [%]	%Inh (MYLK) [%]	%Inh (MYO3A) [%]	%Inh (MYO3B) [%]	%Inh (NDR1) [%]	%Inh (NDR2) [%]	%Inh (NEK10) [%]
Nc1ncc(-c2cccnc2)c2scc(-c3ccc4c(c3)CCN4C(=O)Cc3ccccc3)c12 [GSK683281]	0	39	32	11	33	17	6	29	0	14
Cc1ccc(F)c(C(=O)Nc2cccc(-c3nn4ccccc4c3-c3ccnc(Nc4cccc(F)c4)n3)c2)c1F [GSK361061]	13	22	17	0	33	10	0	15	0	11
Cl.Cl.NCC(NC(=O)c1cc(-c2ccccc2)c(-c2ccnc3[nH]ccc23)s1)c1ccccc1 (stereo not shown) [GSK1321561]	0	13	17	94.9	26	14	0	24	16	25
CN(c1ccc(NC(=O)Nc2cc(C(F)(F)F)ccc2F)cc1)c1ccnc(Nc2ccc(S(N)(=O)=O)cc2)n1 [GW809893]	0	95.3	65	16	0	50	37	27	11	0
O=C(Nc1n[nH]c2cc(-c3ccoc3)ccc12)C1CC1 [SB-738481]	0	0	89	19	29	0	0	6	0	0
COc1ccc(Nc2nccc(N3CCC(NC(=O)Nc4cccc(OC)c4)C3)n2)cc1 (stereo not shown) [GSK1379742]	10	8	14	0	2	0	0	0	0	0
COCCOCCOc1cc2ncc3c4ccc(C#N)cc4[nH]c3c2cc1OC	0	6	54	72	33	10	0	60	0	0
COc1cc(Nc2ncc3c(C)nc(-c4cc5ccccc5[nH]4)n3n2)cc(OC)c1OC [GW869516]	14	47	0	39	0	0	0	10	0	0
CN1CCN(Cc2cccc(-c3ccc4c(Nc5ccc(Oc6ccccc6)cc5)ccnc4c3)c2)CC1 [GW578342]	15	17	0	0	13	28	0	14	25	0
O=C(Nc1cccc(-c2nn3ncccc3c2-c2ccnc(Nc3ccccc3)n2)c1)c1c(F)cccc1F [GSK198271]	10	4	0	0	7	6	30	11	0	0
